We go through 14 compounds from PubChem BioAssay (Tox21).

The structures appear in SMILES notation. The source made the active and inactive calls. Entries that show only a call come without a potency. Calls follow the shape of the full dose curve.

Sequence of Acetylcholinesterase (Homo sapiens) (P22303 whole entry, looked up): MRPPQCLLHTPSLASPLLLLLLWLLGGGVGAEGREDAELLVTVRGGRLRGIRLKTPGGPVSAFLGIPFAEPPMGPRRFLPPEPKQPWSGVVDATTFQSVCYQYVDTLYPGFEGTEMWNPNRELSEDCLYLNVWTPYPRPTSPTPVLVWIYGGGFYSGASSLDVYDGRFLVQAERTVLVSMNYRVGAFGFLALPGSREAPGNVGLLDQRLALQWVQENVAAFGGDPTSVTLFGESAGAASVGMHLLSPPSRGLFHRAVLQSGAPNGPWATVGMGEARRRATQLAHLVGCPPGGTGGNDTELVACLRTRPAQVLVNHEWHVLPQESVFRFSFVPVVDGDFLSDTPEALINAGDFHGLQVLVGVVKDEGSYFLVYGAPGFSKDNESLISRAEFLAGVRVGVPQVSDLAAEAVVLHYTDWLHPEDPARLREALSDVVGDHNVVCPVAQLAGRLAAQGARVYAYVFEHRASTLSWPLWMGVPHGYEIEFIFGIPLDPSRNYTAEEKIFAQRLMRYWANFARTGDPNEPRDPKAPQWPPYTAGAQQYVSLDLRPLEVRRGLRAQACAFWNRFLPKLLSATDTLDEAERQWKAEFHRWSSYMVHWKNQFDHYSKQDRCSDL

This experiment has as its target Acetylcholinesterase (Homo sapiens) (UniProt P22303). Kind of experiment: Acetylcholinesterase (AChE) small molecule antagonists: enzyme-based qHTS assay with human liver microsomes (AID 1347399). Also: nearly all actives have a fitted effect of over 60% in size. Conditions: Potency: qHTS inhibition; outcome: qHTS inhibition; series mostly up to 115 µM. The essentials:
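Recombinant human AChE (50 mU/mL in the enzyme mix) and human liver microsomes (0.25 mg/mL final) were preincubated with compound and NADPH (0.25 mg/mL final) for 30 min at 37 C. Acetylthiocholine/DTNB was then added; thiocholine was read colorimetrically after 10 min at room temperature.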
(In qHTS, concentration-response curves come from the screen itself.)
On to `CC(C)CC(=O)OCc1ccccc1`, for which the Potency result is “inactive”.

As for `CC(C)C(=O)OCc1ccccc1`, the Potency entry is “inactive”.

Turning to `CC(NCCC(c1ccccc1)c1ccccc1)c1ccccc1` (centres undefined), the Potency entry is “inactive”.

Consider `CC(=O)OCCOC(C)=O`, for which the Potency entry was “inactive”.

With `CCOC(=O)C1=C(C)NC(C)=C(C(=O)OC)C1c1cccc(Cl)c1Cl` (centres undefined), the Potency result was “inactive”.

Regarding `C=CCc1cc(OC)c(O)c(C(=O)NCCO)c1`, the Potency result was “inactive”.

As to `CC(C=O)c1ccccc1` (centres undefined), the Potency entry was “inactive”.

On to `OCCOCC#CCOCCO`, for which the Potency result was “inactive”.

Regarding `N#CCC(=O)NN`, the Potency result was “inactive”.

Turning to `CNS(=O)(=O)c1cc(C(=O)N2CCC(CCN3C4CCC3CC(n3c(C)nc5ccccc53)C4)(c3cccc(F)c3)CC2)c(Cl)cc1F` (centres undefined), the Potency result is “inactive”.

With `N#Cc1nc(Cl)c(Cl)c(Cl)c1Cl`, the Potency entry is “inactive”.

As for `CCCc1c(OCCCCc2nn[nH]n2)ccc(C(C)=O)c1O`, the Potency result is “inactive”.

Take `CC(=O)SC[C@@H](C)C(=O)N1CCC[C@H]1C(=O)N[C@@H](Cc1ccccc1)C(=O)O`: the Potency entry is “inactive”.

As for `C/C=C/C=C/CO`, the Potency result is “inactive”.
